According to PubChem BioAssay (EPA / NIEHS):
A structure can be active in one record and inactive in another. Activity calls are given as the source filed them. Rule for the calls: active = hit-call score of the fitted dose curve at least 0.9, where 1 is the maximum; inactive = score below 0.9.

What was measured:
Conditions in all cases: mRNA level, 48 h; actives raise or lower the signal
[1] = read-out: solute carrier (SLC22A1), SLC22A1 (gene 6580); test: LTEA_HepaRG_SLC22A1: Life Technologies and Expression Analysis (LTEA) Assay for solute carrier (SLC22A1) using HepaRG (AID 2283524)
Summary of the method: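 Human HepaRG cells were plated 48 h, switched to serum-free induction medium, then exposed in duplicate for 48 h to 8-point half-log series from 100 uM in 0.5% DMSO. SLC22A1 mRNA measured by qRT-PCR, normalized to ACTB/GAPDH/POLR2A, fitted bidirectionally versus DMSO.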

[2] = read-out: Pyruvate Dehydrogenase Kinase 4 (PDK4), PDK4 (gene 5166); test: LTEA_HepaRG_PDK4: Life Technologies and Expression Analysis (LTEA) Assay for Pyruvate Dehydrogenase Kinase 4 (PDK4) using HepaRG (AID 2283525)
Summary of the method: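 Differentiated human HepaRG cells, pre-cultured 48 h, were exposed in duplicate for 48 h in serum-free induction medium to eight half-log concentrations up to 100 uM in 0.5% DMSO. PDK4 mRNA was quantified by qRT-PCR, normalized to ACTB, GAPDH and POLR2A, bidirectional fitting versus DMSO.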

[3] = read-out: NAD(P)H dehydrogenase [quinone] 1 (NQO1), NQO1 (gene 1728); test: LTEA_HepaRG_NQO1: Life Technologies and Expression Analysis (LTEA) Assay for NAD(P)H dehydrogenase [quinone] 1 (NQO1) using HepaRG (AID 2283526)
Summary of the method: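 Differentiated human HepaRG cells in serum-free induction medium, dosed in duplicate for 48 h at 8 half-log concentrations up to 100 uM in 0.5% DMSO. NQO1 mRNA by qRT-PCR normalized to ACTB, GAPDH, POLR2A; bidirectional fit versus DMSO baseline.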

[4] = read-out: Nuclear factor erythroid 2-related factor 2 (Homo sapiens) (UniProt Q16236); test: LTEA_HepaRG_NFE2L2: Life Technologies and Expression Analysis (LTEA) Assay for Nuclear factor erythroid 2-related factor 2 (NFE2L2) Transcription Factor using HepaRG (AID 2283527);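 for outcome: TaqMan qRT-PCR transcript level normalised to ACTB GAPDH and POLR2A housekeeping genes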
Summary of the method: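 Differentiated human HepaRG cells in serum-free induction medium were exposed for 48 h to eight concentrations (top 100 uM, half-log dilutions, 0.5% DMSO), in duplicate. NFE2L2 mRNA was quantified by TaqMan qRT-PCR, normalized to ACTB, GAPDH and POLR2A, with bidirectional fitting versus DMSO.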

[5] = read-out: succinate dehydrogenase complex iron sulfur subunit B (SDHB), SDHB (gene 6390); test: LTEA_HepaRG_SDHB: Life Technologies and Expression Analysis (LTEA) Assay for succinate dehydrogenase complex iron sulfur subunit B (SDHB) using HepaRG (AID 2283528)
Summary of the method: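 A human HepaRG culture in serum-free induction medium received test chemicals for 48 h over an eight-point range capped at 100 uM. SDHB expression change was quantified by qRT-PCR.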

[6] = read-out: Signal transducer and activator of transcription 3 (Homo sapiens) (UniProt P40763); test: LTEA_HepaRG_STAT3: Life Technologies and Expression Analysis (LTEA) Assay for Signal transducer and activator of transcription (STAT3) using HepaRG (AID 2283529)
Summary of the method: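 Differentiated human HepaRG cells in serum-free induction medium were exposed in duplicate for 48 h to eight half-log concentrations up to 100 uM in 0.5% DMSO. STAT3 mRNA was quantified by TaqMan qRT-PCR, normalized to ACTB, GAPDH and POLR2A, and fitted bidirectionally against DMSO.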

[7] = read-out: solute carrier (SLCO1B1), SLCO1B1 (gene 10599); test: LTEA_HepaRG_SLCO1B1: Life Technologies and Expression Analysis (LTEA) Assay for solute carrier (SLCO1B1) using HepaRG (AID 2283530)
Summary of the method: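 Gain or loss of SLCO1B1 mRNA is fitted against the 0.5% DMSO vehicle in human HepaRG liver cells treated 48 h at up to 100 uM in half-log steps. Expression comes from qRT-PCR normalized to endogenous controls.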

[8] = read-out: sulfotransferase 2A1 (SULT2A1), SULT2A1 (gene 6822); test: LTEA_HepaRG_SULT2A1: Life Technologies and Expression Analysis (LTEA) Assay for sulfotransferase 2A1 (SULT2A1) using HepaRG (AID 2283531)
Summary of the method: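 Cells were plated and cultured 48 h, switched to serum-free induction medium, then dosed in duplicate for 48 h (8 concentrations, max 100 uM). RNA was isolated and SULT2A1 expression measured by qRT-PCR; gain or loss of signal fitted relative to DMSO.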

[9] = read-out: Transforming Growth Factor (TGFA), TGFA (gene 7039); test: LTEA_HepaRG_TGFA: Life Technologies and Expression Analysis (LTEA) Assay for Transforming Growth Factor (TGFA) using HepaRG (AID 2283532)
Summary of the method: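 Differentiated human HepaRG cells, plated 48 h then switched to serum-free induction medium, were exposed in duplicate for 48 h to 8-point half-log series from 100 uM in 0.5% DMSO. TGFA mRNA measured by qRT-PCR, normalized to ACTB/GAPDH/POLR2A, bidirectional fit versus DMSO.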

[10] = read-out: Phosphatase and tensin (PTEN), PTEN (gene 5728); test: LTEA_HepaRG_PTEN: Life Technologies and Expression Analysis (LTEA) Assay for Phosphatase and tensin (PTEN) using HepaRG (AID 2283523)
Summary of the method: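 Differentiated human HepaRG cells, plated 48 h then switched to serum-free induction medium, were exposed in duplicate for 48 h to eight half-log concentrations up to 100 uM in 0.5% DMSO. PTEN mRNA measured by TaqMan qRT-PCR, normalized to ACTB/GAPDH/POLR2A, bidirectional fit versus DMSO.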

Sequence of Signal transducer and activator of transcription 3 (Homo sapiens) (P40763 whole entry, looked up): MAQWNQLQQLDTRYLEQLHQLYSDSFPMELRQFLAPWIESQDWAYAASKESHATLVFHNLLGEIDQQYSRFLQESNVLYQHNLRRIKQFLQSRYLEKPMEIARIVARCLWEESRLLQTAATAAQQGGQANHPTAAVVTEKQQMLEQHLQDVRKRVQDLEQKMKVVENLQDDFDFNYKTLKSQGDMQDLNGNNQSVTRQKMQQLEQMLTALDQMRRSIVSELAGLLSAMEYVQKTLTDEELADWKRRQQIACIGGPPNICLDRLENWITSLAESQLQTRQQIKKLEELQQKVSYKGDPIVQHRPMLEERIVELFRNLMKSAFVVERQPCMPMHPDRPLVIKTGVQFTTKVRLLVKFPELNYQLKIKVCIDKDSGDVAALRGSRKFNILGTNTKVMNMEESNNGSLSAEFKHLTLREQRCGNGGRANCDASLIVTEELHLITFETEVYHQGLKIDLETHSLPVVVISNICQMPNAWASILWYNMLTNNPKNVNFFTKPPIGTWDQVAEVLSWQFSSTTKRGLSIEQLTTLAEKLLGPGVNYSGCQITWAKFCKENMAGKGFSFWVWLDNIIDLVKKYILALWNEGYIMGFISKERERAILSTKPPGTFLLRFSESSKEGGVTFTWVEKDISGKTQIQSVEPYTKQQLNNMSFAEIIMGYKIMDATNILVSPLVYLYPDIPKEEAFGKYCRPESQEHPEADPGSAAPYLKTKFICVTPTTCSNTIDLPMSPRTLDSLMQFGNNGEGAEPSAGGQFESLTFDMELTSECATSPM
Sequence of Nuclear factor erythroid 2-related factor 2 (Homo sapiens) (Q16236 whole entry, looked up): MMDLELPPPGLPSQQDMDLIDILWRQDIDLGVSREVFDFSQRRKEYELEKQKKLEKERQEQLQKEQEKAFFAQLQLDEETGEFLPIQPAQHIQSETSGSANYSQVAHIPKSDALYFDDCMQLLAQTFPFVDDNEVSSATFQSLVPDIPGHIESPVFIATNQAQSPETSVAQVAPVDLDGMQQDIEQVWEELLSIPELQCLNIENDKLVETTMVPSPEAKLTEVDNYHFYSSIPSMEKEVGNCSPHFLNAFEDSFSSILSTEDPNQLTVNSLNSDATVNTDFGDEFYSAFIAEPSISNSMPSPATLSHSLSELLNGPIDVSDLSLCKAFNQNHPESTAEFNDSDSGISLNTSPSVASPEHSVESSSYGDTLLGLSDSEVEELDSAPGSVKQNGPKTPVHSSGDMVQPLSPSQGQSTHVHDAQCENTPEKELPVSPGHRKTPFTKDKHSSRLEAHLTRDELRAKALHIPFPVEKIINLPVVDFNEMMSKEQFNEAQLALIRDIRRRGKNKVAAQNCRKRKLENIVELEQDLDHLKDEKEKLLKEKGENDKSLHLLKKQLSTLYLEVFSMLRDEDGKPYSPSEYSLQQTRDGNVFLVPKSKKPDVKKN

SMILES	AC50 [1]	AC50 [2]	outcome [3]	outcome [4]	outcome [5]	outcome [6]	AC50 [7]	AC50 [8]	outcome [9]	AC50 [3]	AC50 [5]	AC50 [9]	outcome [10]	outcome [1]	AC50 [4]	outcome [7]	outcome [8]	outcome [2]
N[C@@H](Cc1cc(I)c(Oc2ccc(O)c(I)c2)c(I)c1)C(=O)O	65.7 µM (active)	0.0111 µM (active)	inactive	inactive	inactive	inactive	27.5 µM (active)	27.1 µM (active)	inactive									
C[C@]12CC[C@@H]3c4ccc(O)cc4C[C@@H](CCCCCCCCCS(=O)CCCC(F)(F)C(F)(F)F)[C@H]3[C@@H]1CC[C@@H]2O (stereo partly drawn)	14.5 µM (active)	12.7 µM (active)		inactive		inactive	25 µM (active)	24.9 µM (active)		0.0555 µM (active)	11.6 µM (active)	0.0998 µM (active)						
CCCCOCCOCCOCc1cc2c(cc1CCC)OCO2		17.8 µM (active)	inactive		inactive	inactive	8.47 µM (active)	6.8 µM (active)	inactive				inactive	inactive	9.6 µM (active)			
CCCCC(CC)COC(=O)c1ccccc1C(=O)O (stereo not drawn)		79.9 µM (active)	inactive	inactive	inactive	inactive			inactive				inactive	inactive		inactive	inactive	
CCOC(=O)NCCOc1ccc(Oc2ccccc2)cc1	84.9 µM (active)		inactive	inactive	inactive	inactive	93.4 µM (active)	82.7 µM (active)				78.6 µM (active)	inactive					inactive
CCN(Cc1c(F)cccc1Cl)c1c([N+](=O)[O-])cc(C(F)(F)F)cc1[N+](=O)[O-]	29.6 µM (active)		inactive		inactive	inactive			inactive				inactive		50 µM (active)	inactive	inactive	inactive
CCCCCOC(=O)COc1cc(N2C(=O)C3=C(CCCC3)C2=O)c(F)cc1Cl			inactive	inactive	inactive	inactive			inactive					inactive		inactive	inactive	inactive
c1ccc(Nc2ccccc2)cc1			inactive	inactive	inactive	inactive			inactive				inactive	inactive		inactive	inactive	inactive
c1ccc2[nH]c(-c3cscn3)nc2c1		15.8 µM (active)	inactive		inactive	inactive			inactive				inactive	inactive	50 µM (active)	inactive	inactive	
CCOC(=O)C(C)Oc1ccc(Oc2nc3ccc(Cl)cc3o2)cc1 (stereo not drawn)	9.92 µM (active)		inactive	inactive	inactive	inactive			inactive							inactive	inactive	inactive
CC(C)(c1ccc(O)cc1)c1ccc(O)cc1			inactive	inactive	inactive	inactive	9.92 µM (active)	291 µM (active)	inactive		0.005 µM (active)			inactive		inactive	inactive	inactive
CCC(C)OC(=O)N1CCCCC1CCO (stereo not drawn)			inactive	inactive	inactive	inactive			inactive				inactive	inactive		inactive	inactive	inactive
